# Assay results reported in PubChem BioAssay AID1053173 (Broad Institute, 2014).
# The whole screen tested about 1,500 compounds, of which about 390 (26%) were called active. No rule for the calls is given here. These entries were drawn from the full list. Measured potencies and affinities stand elsewhere.
# Molecular target: Histone-lysine N-methyltransferase NSD2 (Homo sapiens) (UniProt O96028)
# Experiment: blockers of NSD2 H4 peptide methylation – biochemical, AlphaScreen, cherry-picked samples, dose response (AID 1053173);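 also: 0% = neutral control wells and -100% = positive control wells on each plate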
# Details: 120 min; series mostly up to 10 µM; activity change, negative = inhibition: at the top concentration
# Sequence of Histone-lysine N-methyltransferase NSD2 (Homo sapiens) (O96028 whole entry, looked up): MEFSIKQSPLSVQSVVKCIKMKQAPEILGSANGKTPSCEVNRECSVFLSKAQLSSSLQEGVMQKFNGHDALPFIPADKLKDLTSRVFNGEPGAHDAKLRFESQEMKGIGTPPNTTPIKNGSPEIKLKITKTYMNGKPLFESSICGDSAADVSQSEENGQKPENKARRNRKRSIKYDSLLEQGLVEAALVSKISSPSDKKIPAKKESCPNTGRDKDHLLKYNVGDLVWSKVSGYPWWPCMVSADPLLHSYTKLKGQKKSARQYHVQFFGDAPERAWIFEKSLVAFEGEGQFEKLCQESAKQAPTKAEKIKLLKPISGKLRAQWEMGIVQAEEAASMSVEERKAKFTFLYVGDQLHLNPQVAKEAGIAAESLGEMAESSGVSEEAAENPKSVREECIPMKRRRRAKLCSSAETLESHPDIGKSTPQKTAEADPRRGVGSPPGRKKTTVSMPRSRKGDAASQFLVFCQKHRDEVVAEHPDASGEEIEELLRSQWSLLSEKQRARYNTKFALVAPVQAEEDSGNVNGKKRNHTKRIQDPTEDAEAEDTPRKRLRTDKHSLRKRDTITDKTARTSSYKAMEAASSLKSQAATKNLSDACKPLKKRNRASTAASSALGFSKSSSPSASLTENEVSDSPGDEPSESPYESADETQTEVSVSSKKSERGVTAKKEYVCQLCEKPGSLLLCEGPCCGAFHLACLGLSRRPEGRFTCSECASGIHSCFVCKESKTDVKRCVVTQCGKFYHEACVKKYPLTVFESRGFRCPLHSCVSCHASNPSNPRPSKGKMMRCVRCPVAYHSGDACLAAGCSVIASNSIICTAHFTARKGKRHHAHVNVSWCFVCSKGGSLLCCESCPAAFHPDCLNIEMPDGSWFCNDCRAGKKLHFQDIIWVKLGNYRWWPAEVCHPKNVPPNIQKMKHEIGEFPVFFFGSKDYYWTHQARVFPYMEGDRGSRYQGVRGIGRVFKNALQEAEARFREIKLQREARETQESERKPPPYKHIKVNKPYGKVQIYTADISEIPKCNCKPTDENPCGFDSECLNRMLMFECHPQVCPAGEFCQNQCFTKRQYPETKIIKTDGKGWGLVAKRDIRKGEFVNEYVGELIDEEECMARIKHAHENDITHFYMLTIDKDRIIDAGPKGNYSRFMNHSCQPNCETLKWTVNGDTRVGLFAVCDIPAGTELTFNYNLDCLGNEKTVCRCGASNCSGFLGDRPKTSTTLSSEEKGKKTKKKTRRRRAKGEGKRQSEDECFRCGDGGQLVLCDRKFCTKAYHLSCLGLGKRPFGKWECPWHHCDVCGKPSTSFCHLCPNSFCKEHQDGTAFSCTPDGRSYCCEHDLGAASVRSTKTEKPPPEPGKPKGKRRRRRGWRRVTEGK
row,SMILES,"activity change, negative = inhibition"
1,Cc1cc(C)n(CC(O)COc2c(C)cccc2C)n1 (stereo unspecified),0.908% (inactive)
2,O=C(CN1CCOCC1)NCCNC(=O)CN1CCOCC1,1.46% (inactive)
3,CCNC(=O)C1(C)CCCN(C(=O)c2ccc3ccccc3n2)C1 (stereo unspecified),2.47% (inactive)
4,NC(=O)COC(=O)c1ccc(Cl)c(S(=O)(=O)N2CCN(c3ccc(F)cc3)CC2)c1,-3.71% (inactive)
5,Cc1ccc(CC(=O)Nc2nncs2)cc1,-3.28% (inactive)
6,COc1cc(NC(=O)c2ccccc2)c(OC)cc1NC(=O)CSc1[nH]c(=O)cc(C)c1C#N,-2.43% (inactive)
7,CCc1sc(C(=O)Nc2nc(C)cs2)cc1C,-1.21% (inactive)
8,Cc1ccc2cccc(OCc3ccc(Br)cc3)c2n1,0.04% (inactive)
9,CC(Nc1ccc2ccccc2c1)C(=O)N/N=C/c1ccncc1 (stereo unspecified),1.12% (inactive)
10,Cc1sc2nc[nH]c(=S)c2c1-c1ccccc1,-1.69% (inactive)
11,O=c1[nH]nc(Br)c(=O)n1C(c1ccccc1)c1ccccc1,1.07% (inactive)
12,O=C(CSc1nccn1-c1ccc(F)cc1)NCc1ccc(F)cc1,-0.835% (inactive)
13,Cc1cccc2c(=O)c(C(=O)NCc3ccc(F)cc3)c[nH]c12,-0.748% (inactive)
14,CN(Cc1nc2ccccc2c(=O)[nH]1)C(=O)c1cc2c(s1)CCCCC2,3.16% (inactive)
15,O=C(O)COc1ccccc1/C=N/Nc1ccc(S(=O)(=O)Nc2ccc(Cl)cc2)cc1[N+](=O)[O-],-8.28% (inactive)
16,Cc1cc(NS(=O)(=O)c2ccc(NC(=O)CSc3nnc(-c4ccncc4)n3Cc3ccco3)cc2)nc(C)n1,-1.22% (inactive)
17,O=C(NNC(=S)Nc1ccccc1)c1ccco1,1.83% (inactive)
18,O=C(Nc1ccccc1C(=O)O)c1cncc(Br)c1,-1.11% (inactive)
19,COc1ccc(CCC(=O)Nc2ccc(S(=O)(=O)Nc3nccc(C)n3)cc2)cc1,-0.912% (inactive)
20,O=C(/C=C/c1ccco1)N(c1ccccn1)c1ccccn1,-13.1% (inactive)
21,Cn1c(N)c(C#N)c2c(c1=S)CSC(C)(C)C2,-1.03% (inactive)

row,SMILES,"activity change, negative = inhibition"
1,CCN(C(=O)/C=C/c1ccc2c(c1)OCO2)c1ccccc1,4.24% (inactive)
2,CC(=O)Nc1ccc(S(=O)(=O)NCCSCc2c(Cl)cccc2Cl)cc1,-3.69% (inactive)
3,NS(=O)(=O)c1ccc(N/N=C/c2ccc(O)c(O)c2O)c([N+](=O)[O-])c1,-9.13% (inactive)
4,N#Cc1c(N)n(-c2ccc(C(=O)O)cc2)c2nc3ccccc3nc12,-1.49% (inactive)
5,CCOC(=O)c1nnn(-c2nonc2OC)c1-c1ccccc1,-1.04% (inactive)
6,N#Cc1c2nc3ccccc3nc2n2cc(NC(=O)c3ccc(F)cc3)ccc12,-13.8% (inactive)
7,C=CCn1c(NS(=O)(=O)c2ccccc2)c(S(=O)(=O)c2ccc(C)cc2)c2nc3ccccc3nc21,-4.72% (inactive)
8,CCCCn1c(NS(=O)(=O)c2ccccc2)c(S(=O)(=O)c2ccc(C)cc2)c2nc3ccccc3nc21,-15.4% (inactive)
9,CCCCn1c(Cn2nc(C(=O)O)c3ccccc3c2=O)nc2cc(S(N)(=O)=O)ccc21,1.6% (inactive)
10,COc1ccccc1N1CCN(C2CCN(C(=O)c3cccc(F)c3)CC2)CC1,-2.67% (inactive)
11,Cc1cccc(NCCNc2cccc(C)c2)c1,-4.46% (inactive)
12,COc1cnc(-c2ccccn2)nc1Oc1cccc(C(F)(F)F)c1,-6.31% (inactive)
13,COc1cccc(CNC(=O)CSc2nnc3c(n2)[nH]c2ccccc23)c1,-0.049% (inactive)
14,CCOc1ccc(S(=O)(=O)N2CCCC(C(=O)NCCN3CCOCC3)C2)cc1Cl (stereo unspecified),-1.23% (inactive)
15,CNC(=O)COC(=O)/C=C/c1cccs1,-2.65% (inactive)
16,Cc1ccc(S(=O)(=O)N2CCC(NC(=O)c3cccnc3)CC2)cc1Cl,-1.49% (inactive)
17,COc1cccc(C(C(=O)NC2CCCC2)N(C(=O)c2csnn2)C2CC2)c1 (stereo unspecified),0.925% (inactive)
18,CCc1c(C)nc2ncnn2c1Nc1ccc(C)cc1,1.68% (inactive)
19,CCCCn1nnc(NC(=O)c2ccco2)n1,-1.6% (inactive)
20,CCC(=O)N1CCN(c2ccc(Cl)cc2NC(=O)c2ccc(Br)o2)CC1,-3.46% (inactive)
21,COc1ccccc1N1CCN(S(=O)(=O)CCNC(=O)c2ccc(Br)o2)CC1,6.82% (inactive)

row,SMILES,"activity change, negative = inhibition"
1,Nc1nc(COC(=O)c2ccco2)nc(Nc2ccccc2)n1,-2.2% (inactive)
2,Cc1cc(C)n(-c2nc(NCC(C)O)c3c4c(sc3n2)COC(C)(C)C4)n1 (stereo unspecified),1.56% (inactive)
3,CC(=O)C1=C(O)C(=O)N(CCc2c[nH]c3ccccc23)C1c1ccco1 (stereo unspecified),3.52% (inactive)
4,Oc1cccc2c(NC(=S)Nc3ccc(OC(F)F)cc3)cccc12,-10.1% (inactive)
5,CCCc1cc(=O)[nH]c(SCc2cc(=O)oc3cc(C)c(C(C)C)cc23)n1,1.35% (inactive)
6,COc1ccc(-c2nnc(SCC(=O)c3ccc(O)cc3O)o2)cc1,1.31% (inactive)
7,CC(=O)c1ccc(N2CCN(C(=O)[C@H](C)NC(=O)c3ccccc3Cl)CC2)cc1,-2.29% (inactive)
8,COc1cc(-c2nnn(Cc3ccccc3C)n2)cc(OC)c1OC,-0.317% (inactive)
9,O=C1Nc2cc(C(=O)N3CCC(N4CCCCC4)CC3)ccc2S/C1=C\c1ccccc1,-12.6% (inactive)
10,CCCc1[nH]n(-c2nc3ccccc3s2)c(=O)c1C=NCCCN(CC)CC,-8.45% (inactive)
11,O=C(CSc1ccc(-c2cccnc2)nn1)N1CCCC1,3.73% (inactive)
12,CCn1c(-c2cc3c(C(F)(F)F)nn(C)c3s2)n[nH]c1=S,-2.33% (inactive)
13,Cc1ccc(Sc2ncccc2C(N)=O)cc1,-2.36% (inactive)
14,Cc1cc(C)cc(NC(=O)C2C3C=CC4(O3)C2C(=O)N(CCCN2CCCC2)C4C(=O)NC2CCCC(C)C2C)c1 (stereo unspecified),1.04% (inactive)
15,CCOC(=O)Cn1ncc(-c2ccccc2)c1N,-2.26% (inactive)
16,Cc1cc(-c2ccc(C)c(S(=O)(=O)N3CCN(c4ccccn4)CC3)c2)on1,-3.06% (inactive)
17,C/C(=C\C(=O)c1ccccc1)Nc1ccc(O)cc1,1.87% (inactive)
18,Clc1cccc(N2CCN(CCCN3CCN(c4ccccc4)CC3)CC2)c1,-6.37% (inactive)
19,Fc1ccccc1NC(=S)Nc1cccc2cnccc12,-0.635% (inactive)
